Common to all, as to format: functional
The subject of experiment [1] is Plasmodium falciparum. The experiment in a line: GSK_TCMDC: Inhibition of Plasmodium falciparum 3D7 in whole red blood cells, using parasite LDH activity as an index of growth. Test compounds present at 2uM.
Experiment [2] deals with Plasmodium falciparum. In words: GSK_TCMDC: Inhibition of Plasmodium falciparum Dd2 in whole red blood cells, using parasite LDH activity as an index of growth. Test compounds present at 2uM.
In experiment [3] the test system is HepG2. In words: GSK_TCMDC: Percent inhibition of human HepG2 cell line. Test compounds present at 10uM.

Turning to `Cc1cc(C(=O)CSc2nc3ccccc3n2-c2ccccc2)c(C)n1C1CCS(=O)(=O)C1` (stereo unspecified), the values for the Inhibition in experiment [1], in experiment [2] and in experiment [3] were 92%, 0% and 0%, respectively.

With `COCCNCc1cccc(C#Cc2cc3ncnc(Nc4ccc(OCc5cccc(F)c5)c(Cl)c4)c3s2)n1`, the Inhibition (in general, the relative decrease from the control value, in per cent) in experiment [1] is on record as 99%; in experiment [2], 52%; in experiment [3], 35%.

`COc1ccc(NC(=O)CCNc2cc(C)nc(NCc3ccccc3C)n2)cc1.O=C(O)C(F)(F)F`: the Inhibition in experiment [1] stood at 94%; in experiment [2] it was 61%; in experiment [3], 7%.

Take `Cc1ccc(Nc2nc(N/N=C/c3cc4c(cc3Br)OCO4)nc(Nc3ccc([N+](=O)[O-])cc3)n2)cc1C`: the Inhibition in experiment [1] is 100%; in experiment [2], 89%; in experiment [3], 23%.

Consider `Fc1cccc(C=NN=c2cc[nH]c3ccc(C(F)(F)F)cc23)c1`, for which the Inhibition stood at 100% in experiment [1], 97% in experiment [2] and 0% in experiment [3].

With `Cc1cc(NCCc2ccccc2)nc(NC(=N)Nc2cccc(Cl)c2)n1`, the Inhibition in experiment [1] amounted to 100%; in experiment [2], 100%; in experiment [3] it was 24%.

With `O=C(Nc1ccc2c(c1)CCC2)c1cnc(N2CCN(c3ccncc3)CC2)c(Cl)c1.O=C(O)C(F)(F)F`, the Inhibition turned out to be 100% in experiment [1], 48% in experiment [2] and 33% in experiment [3].

Take `Br.N=C1N=C(N)NC2(CCCCC2)N1OCC1CCCCC1`: the figures for the Inhibition in experiment [1], in experiment [2] and in experiment [3] were 96%, 49% and 70%, respectively.

For `CN(C)Cc1c(O)ccc2[nH]c(-c3cccc(F)c3)nc12`, the Inhibition is reported as 99% in experiment [1], 71% in experiment [2] and 9% in experiment [3].

Take `O=C(COc1ccc(Cl)c(Cl)c1)NCCCCCN1CCCN(C(=O)Nc2cc(Cl)cc(Cl)c2)CC1.O=C(O)C(F)(F)F`: the Inhibition in experiment [1] is 89%; in experiment [2] it was 1%; in experiment [3], 44%.

`Cl.N=C(NCCCc1ccccc1)c1cccc(C(=N)NCCCc2ccccc2)n1`: the figures for the Inhibition in experiment [1], in experiment [2] and in experiment [3] were 98%, 0% and 44%, respectively.

Consider `COC(=O)c1cc2cccc(NC[C@@H](C)NC[C@H](O)c3cccc(Cl)c3)c2[nH]1`, for which the results for the Inhibition in experiment [1], in experiment [2] and in experiment [3] were 98%, 99% and 0%, respectively.

As for `Cc1cccc2[nH]c(-c3cc(-c4cn[nH]c4)cnc3N)nc12`, the results for the Inhibition in experiment [1], in experiment [2] and in experiment [3] were 100%, 93% and 37%, respectively.

Take `COc1ccc(CCN(C)CCCN2CCC(NC(=O)c3cccc4c(=O)c5ccccc5sc34)CC2)cc1OC.O=C(O)C(=O)O`: the Inhibition in experiment [1] turned out to be 97%; in experiment [2], 79%; in experiment [3], 67%.

In the case of `Cc1ccc(NC(=O)NC2CCN(c3ccnc4ccccc34)CC2)cc1.O=C(O)C(F)(F)F`, the values for the Inhibition in experiment [1], in experiment [2] and in experiment [3] were 97%, 52% and 21%, respectively.

Regarding `Cc1cccc2nc(-c3cccc(-c4ccc(NC(=O)Nc5cccc(C#N)c5)cc4)c3)[nH]c12`, the figures for the Inhibition in experiment [1], in experiment [2] and in experiment [3] were 100%, 91% and 50%, respectively.

Take `CCN(CC)CCN(Cc1ccc(-c2ccc(C(F)(F)F)cc2)cc1)C(=O)Cn1c(SCc2ccc(F)cc2)cc(=O)c2ccccc21.O=C(O)C(O)C(O)C(=O)O`: the Inhibition in experiment [1] came to 100%; in experiment [2], 70%; in experiment [3], 50%.

`O=C(N[C@H]1CCN(Cc2ccc(OCCN3CCNCC3)c(Br)c2)C1)c1ccc(Cl)c(Cl)c1.O=C(O)C(F)(F)F`: the Inhibition was 100% in experiment [1], 36% in experiment [2] and 69% in experiment [3].

For the compound `O=C(Nc1cccc(-c2nn3ccccc3c2-c2ccnc(Nc3cccc(-c4cnco4)c3)n2)c1)C1CCCCC1`, the Inhibition in experiment [1] was 95%; in experiment [2] it was 99%; in experiment [3], 71%.

Consider `Cn1nccc1C(=O)NCCNCc1ccc(-c2ccc(-c3nc4ccccc4[nH]3)s2)cc1.O=C(O)C(F)(F)F`, for which the Inhibition in experiment [1] is recorded as 100%; in experiment [2], 97%; in experiment [3] it was 23%.

Regarding `NS(=O)(=O)c1cccc(Nc2nccc(-c3c(-c4cccc(NC(=O)c5c(F)cccc5F)c4)nn4ccccc34)n2)c1`, the Inhibition in experiment [1] was found to be 98%; in experiment [2], 97%; in experiment [3] it was 81%.

Regarding `CSCCC(C(=O)O)N1C(=O)c2ccccc2C1=O` (stereo unspecified), the Inhibition in experiment [1] was 91%; in experiment [2], 0%; in experiment [3], 0%.

On to `CCN1CCN(c2ccc(Nc3ccnc4ccc(Br)cc34)cc2)CC1`, for which the Inhibition in experiment [1] amounted to 98%; in experiment [2] it was 86%; in experiment [3], 37%.

`COc1cc(Nc2ccnc3cc(-c4nccs4)ccc23)ccc1OCCCc1nc2ccccc2[nH]1.Cl`: the Inhibition is on record as 100% in experiment [1], 68% in experiment [2] and 100% in experiment [3].

Turning to `O=C(c1ccc(-c2ccc(-c3nc4cc(F)ccc4[nH]3)cc2)cc1)N1CCCCC1CN1CCC(O)C1` (stereo unspecified), the Inhibition was 90% in experiment [1], 100% in experiment [2] and 24% in experiment [3].

Regarding `O=C(O)C(F)(F)F.c1ccc(CCNCc2ccc(-c3ccc(CNc4ccc5ncccc5c4)cc3)cc2)cc1`, the Inhibition is 96% in experiment [1], 27% in experiment [2] and 36% in experiment [3].

Regarding `NC(=O)COc1c(C2CCN(CCN3CCC(CNC(=O)c4ccc(-c5ccc(C(F)(F)F)cc5)cc4)CC3)CC2)ccc2c1CCCC2`, the Inhibition was found to be 87% in experiment [1], 68% in experiment [2] and 32% in experiment [3].

The values are drawn from ChEMBL document CHEMBL1157539, “Thousands of chemical starting points for antimalarial lead identification” (Nature, 2010).
